Consider 61 compounds from PubChem BioAssay AID588397 (National Center for Advancing Translational Sciences (NCATS), 2011).

SMILES strings stand for the structures. About 1,000 (77%) of roughly 1,300 compounds were called active. Not shown: some 7% with an inconclusive outcome. Calls come from the whole dose curve; as a rule, active = well fitted inhibition curve with a large enough effect; inconclusive = small, poorly fitted or top-dose-only effect; inactive = no such curve, though single readings can be large or run the other way. The set was probably picked from earlier hits. This is one part of the list.
Potency is the fitted concentration of half-maximal effect.

The test in a line: qHTS of small molecules that selectively kill Giardia lamblia: Hit Validation.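 Note: viability measured as ATP content by luminescence so killing lowers signal; nearly all actives have a fitted effect of over 65% in size.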 To be noted: Giardia lamblia trophozoite viability, dose-response; series mostly up to 38.3 µM. The gist of the method: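 Giardia trophozoites, 100 cells per well, were exposed to compounds for 48 hrs at 37 deg C under anaerobic conditions; viability was then read as ATP content by bioluminescence after 15-30 min at room temperature.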
`O=[N+]([O-])c1ccc(CN2CCN(c3ccccc3)CC2)o1`: the Potency is 818 nM (active).
Turning to `Cc1noc(/C=C/c2cccnc2)c1[N+](=O)[O-]`, the Potency was 8180 nM (active).
The value for `Cc1ccc(OCC(=O)c2cc(C)n(Cc3cccs3)c2C)c([N+](=O)[O-])n1` was 818 nM (active).
As to `Cc1ccc(-n2nnnc2CNC(=O)c2ccc([N+](=O)[O-])o2)cc1C`, the Potency was 918 nM (active).
On to `COc1ccc(OC)c(NC(=O)N2CCc3ccccc3C2)c1`, for which the Potency entry was “inactive”.
The value for `Oc1cccc(-c2nnc(-c3cccc(O)c3)nn2)c1` was 1160 nM (active); that for `O=[N+]([O-])c1cc(/C=N/Nc2nc(N3CCCCC3)nc(N3CCCCC3)n2)ccc1O` was 6500 nM (active).
The value for `Cc1cc2[nH]c3c(c[n+](C)c4ccccc34)c2cc1C` was 1160 nM (active); that for `CC(C)C(=O)NC(=S)Nc1ccc(S(=O)(=O)N2CCCC2)cc1` was “inactive”.
On to `C(=C\c1nccc2ccccc12)/c1ccc(N2CCOCC2)cc1`, for which the Potency was 2310 nM (active).
Take `O=[N+]([O-])c1ccc(/C=N/Nc2ccnc3cc(Cl)ccc23)o1`: the Potency is 2050 nM (active).
In the case of `Cc1ccnc(NC(=O)c2ccc([N+](=O)[O-])s2)c1`, the Potency is 3650 nM (active).
As to `CCC(C)Nc1ccc(NC(C)CC)cc1` (stereo unspecified), the Potency was 183 nM (active).
As for `O=[N+]([O-])c1cc(S(=O)(=O)N2CCCC2)ccc1N/N=C/c1ccncc1`, the Potency was 2310 nM (active).
Turning to `COc1ccc2nc(C)cc(N/N=C/c3cccc(OC)c3O)c2c1`, the Potency was 918 nM (active).
Take `Cc1ccc(NC(=O)c2ccc([N+](=O)[O-])o2)c(C)c1`: the Potency is 1300 nM (active).
The value for `COc1cc(NC(=O)c2ccc([N+](=O)[O-])o2)ccc1NC(=O)c1cccs1` was 818 nM (active); that for `Cc1ccc(OCC(=O)N(Cc2cccc(Cl)c2)C2CCS(=O)(=O)C2)cc1C` (stereo unspecified) was “inactive”; that for `O=[N+]([O-])c1nn(-c2ccc(Cl)cc2)n(O)c1=NCc1ccccc1` was 9180 nM (active).
Turning to `Clc1ccc2c(N/N=C/c3cccc(Br)c3)ccnc2c1`, the Potency was 1450 nM (active).
For the compound `NC(=O)c1oc2ccccc2c1NC(=O)c1ccc([N+](=O)[O-])o1`, the Potency was 650 nM (active).
The value for `O=C(Nc1cccc2ccccc12)c1ccc([N+](=O)[O-])o1` was 1030 nM (active); that for `O=C(Nc1cccc2ncccc12)c1ccc([N+](=O)[O-])o1` was 918 nM (active).
The value for `COc1ccc(NC(=O)C(c2ccc(Cl)cc2)C(C)C)cn1` (stereo unspecified) was “inactive”.
`O=[N+]([O-])c1cc(S(=O)(=O)Nc2cccc(Cl)c2)ccc1N/N=C/c1ccc(N2CCOCC2)cc1`: the Potency is 6500 nM (active).
To `Cc1ccc2nc(NC(=O)C3CCCN(S(=O)(=O)c4cnc[nH]4)C3)sc2c1` (stereo unspecified) belongs “inactive”; to `O=[N+]([O-])c1cc(S(=O)(=O)N2CCOCC2)ccc1NS(=O)(=O)c1ccccc1`, 1830 nM (active); to `N=C1C(c2ccccc2)=C(O)CN1c1cccc(S(=O)(=O)N2CCOCC2)c1`, “inactive”.
Take `Clc1ccc2c(N/N=C/c3ccc(Br)cc3)ccnc2c1`: the Potency is 516 nM (active).
The value for `Cc1nc2c(N=Nc3ccccc3F)c(N)nn2c(N)c1C#N` was 4600 nM (active); that for `CCOC(=O)Cn1c(=NC(=O)c2ccc([N+](=O)[O-])s2)sc2ccccc21` was 1830 nM (active); that for `CC(=O)O[C@@H]1[C@@H](O)CN[C@@H]1Cc1ccccc1` was 579 nM (active).
With `Cc1nc2cc(-c3ccc(Cl)cc3)nn2c(NCCN(C)C)c1C`, the Potency is 918 nM (active).
As for `O=C(Nc1cccc(NC(=O)c2ccc([N+](=O)[O-])o2)c1)c1ccco1`, the Potency was 729 nM (active).
The value for `O=C(N/N=C/c1ccc([N+](=O)[O-])o1)c1cc2ccccc2o1` was 516 nM (active); that for `c1ccc(CNc2ncnc3ccccc23)cc1` was “inactive”; that for `O=S(=O)(c1ccccc1)N1CCN(S(=O)(=O)c2ccccc2)CC1` was “inactive”.
The value for `Cc1ccc(NC(=O)C2CCN(S(=O)(=O)c3cc([N+](=O)[O-])ccc3Cl)CC2)nc1` was 4600 nM (active); that for `O=C1OC(CN(Cc2ccccc2)Cc2ccccc2)CN1N=Cc1ccc([N+](=O)[O-])o1` (stereo unspecified) was 650 nM (active).
As to `N#C/C(=C/c1ccc(O)c([N+](=O)[O-])c1)C(=O)Nc1ccccc1`, the Potency is 3260 nM (active).
Turning to `CCc1ccccc1NC(=O)CC(NCc1ccccc1)C(=O)O` (stereo unspecified), the Potency entry is “inactive”.
The value for `Cc1ccc(OCC(=O)Nc2nc(C)c(Cl)cc2Cl)c([N+](=O)[O-])n1` was 5790 nM (active); that for `CCN(Cc1ccncc1)C(=O)CC1C(=O)NCCN1Cc1ccc(F)c(F)c1` (stereo unspecified) was “inactive”.
The value for `N#Cc1nc(-c2ccc(OCc3ccccc3)cc2)oc1N1CCC(C(N)=O)CC1` was “inactive”.
To `O=C(Nc1nc2ccccc2s1)c1ccc([N+](=O)[O-])o1` belongs 1030 nM (active); to `COc1ccc2nc(NC(=O)c3ccc([N+](=O)[O-])o3)sc2c1`, 918 nM (active); to `O=C(Nc1nc2c(F)cccc2s1)c1ccc([N+](=O)[O-])o1`, 1030 nM (active).
Turning to `CC(=O)NC(Cc1cccc(C)c1)C(=O)NC1CCN(c2ncccc2[N+](=O)[O-])CC1` (stereo unspecified), the Potency was 4600 nM (active).
The value for `CCN(CC)CCCNc1nc2ccccc2c2[nH]c3ccc(OC)cc3c12` was 183 nM (active); that for `O=C(c1ccc([N+](=O)[O-])o1)N1CCOCC1` was 1830 nM (active).
To `CCN1/C(=C\c2ccc3ccccc3[n+]2CC)Sc2cc(C)ccc21` belongs “inactive”; to `O=C(Nc1ncc([N+](=O)[O-])s1)c1ccc2c(c1)OCO2`, 259 nM (active).
The value for `Cc1cc(NC(=O)c2ccc([N+](=O)[O-])o2)ccc1NC(=O)c1ccco1` was 918 nM (active); that for `CC(C)c1ccc(Nc2nnc(SCC(=O)Nc3ncc(S(=O)(=O)c4ccc([N+](=O)[O-])cc4)s3)s2)cc1` was 2050 nM (active).
Take `Nc1ccc(/C=C/c2nccc3ccccc23)cc1`: the Potency is 3260 nM (active).
To `Nc1ncnc2c1ncn2C1O[C@H](CO)[C@@H](O)[C@@H]1O` (stereo partly specified) belongs 818 nM (active); to `O=C(Nc1ccc2nc(-c3ccco3)[nH]c2c1)c1cccs1`, 5790 nM (active); to `O=C(Nc1ccc2c(c1)nc1n2CCSC1)c1ccco1`, 4600 nM (active).
The value for `Cc1ccc(CN=c2c([N+](=O)[O-])nn(-c3cccc(C)c3)n2O)cc1` was 18300 nM (active); that for `O=C(c1ccc([N+](=O)[O-])o1)N1CCc2ccccc21` was 1300 nM (active).
To `CCOC(=O)CN1C(=O)S/C(=C/c2cccc([N+](=O)[O-])c2O)C1=O` belongs 2310 nM (active).
